The text below walks through data of PubChem BioAssay.

Structures are written as SMILES. The source made the active and inactive calls. No stated cut-off is given here; in the data, active means fold change permeability below about 0.7 or above about 1.3; inactive means in between.

The assay can be described thus: compounds altering in vitro BBB leakiness – cell-based, FITC-avidin fluorescence, HTS, primary screen (AID 1963498). Further: test concentration not given here. As to conditions: brain endothelial barrier, actives lie on both sides.
`CSc1ccc2c(c1)N(CCC1CCCCN1C)c1ccccc1S2` (centres undefined): the fold change permeability was 1.4 (active). The figure for `COC(=O)C1=C(C)NC(C)=C([N+](=O)[O-])C1c1ccccc1C(F)(F)F` (centres undefined) is 1.1 (inactive); for `CC(C)NCC(O)c1ccc(NS(C)(=O)=O)cc1` (centres undefined) it is 0.7 (active).

`O=C(Nc1ccccc1)c1cc([N+](=O)[O-])ccc1Cl`: the fold change permeability is 1.5 (active). The value for `C[C@@H](O)[C@H]1C(=O)N2C(C(=O)O)=C(SCCN=CN)C[C@H]12` was 0.8 (inactive); that for `CN(C)C(=O)Oc1cccc([N+](C)(C)C)c1` was 0.8 (inactive). The figure for `O=C(Nc1ccc(Oc2ccc(Cl)cn2)c(Cl)c1)c1ccccn1` is 1.5 (active); for `OC1(c2ccc(Cl)cc2)CCN(Cc2c[nH]c3ccccc23)CC1` it is 1.4 (active); for `NCCCC(=O)O` it is 0.8 (inactive). The value for `CC(=O)[C@@]1(O)CC[C@H]2[C@@H]3CCC4=CC(=O)CC[C@]4(C)[C@H]3CC[C@@]21C` was 1 (inactive); that for `O=C1NC(=O)C(Cc2ccc3cc(OCc4ccccc4F)ccc3c2)S1` (centres undefined) was 1.3 (active); that for `CC(C)(C=O)Cc1cc(C(C)(C)C)c(O)c(C(C)(C)C)c1` was 1.2 (inactive).

For `Cn1c(=O)[nH]c2ncn(C)c2c1=O`, the fold change permeability is 1.1 (inactive). The value for `Cc1cn[nH]c1` was 0.8 (inactive). The figure for `COC(=O)[C@H]1[C@H]2C[C@@H]3c4[nH]c5cc(OC)ccc5c4CCN3C[C@H]2C[C@@H](OC(=O)c2cc(OC)c(OC)c(OC)c2)[C@@H]1OC` is 1.5 (active). With `CC(=O)O[C@H]1Cc2ccccc2N(C(N)=O)c2ccccc21`, the fold change permeability is 1.8 (active).

For `CC(C)NCC(O)COc1ccc(COCCOC(C)C)cc1` (centres undefined), the fold change permeability is 0.8 (inactive). The value for `O=c1c(O)c(-c2cc(O)c(O)c(O)c2)oc2cc(O)cc(O)c12` was 0.7 (active); that for `Nc1ncnc2c1nc(Br)n2C1OC2COP(=O)(O)O[C@@H]2C1O` (some centres undefined) was 1 (inactive). The value for `COc1cc2nc(N3CCCN(C)CC3)nc(NC3CCN(Cc4ccccc4)CC3)c2cc1OC` was 2.2 (active); that for `Cc1cccc(-c2[nH]c(Cc3cccc(C(N)=O)c3)nc2-c2ccc3nccnc3c2)n1` was 0.9 (inactive); that for `C#CCN(C)CCCOc1ccc(Cl)cc1Cl` was 1.3 (active). The figure for `O=C1NC(=O)c2cc(Nc3ccccc3)c(Nc3ccccc3)cc21` is 0.9 (inactive); for `Nc1ccc(-c2ccc3ncc4ccc(=O)n(-c5cccc(C(F)(F)F)c5)c4c3c2)cn1` it is 1.3 (active). `Nc1ccc2c3c(cccc13)C(=O)NC2=O`: the fold change permeability is 2.8 (active). As for `CCc1ccc2c(-c3cccc(Cl)c3)nc(=O)n(CC)c2n1`, the fold change permeability is 1.5 (active).

On to `CNCCC(Oc1ccccc1OC)c1ccccc1` (centres undefined), for which the fold change permeability was 0.8 (inactive).

In the case of `COc1ccccc1N1CCN(CC(O)COc2cccc3ccccc23)CC1` (centres undefined), the fold change permeability is 0.8 (inactive). For `COc1ccc(CCN(C)CCCC(C#N)(c2cc(OC)c(OC)c(OC)c2)C(C)C)cc1OC` (centres undefined), the fold change permeability is 0.9 (inactive).

As for `NC[C@@H]1O[C@H](O[C@H]2[C@@H](O)[C@H](O[C@@H]3[C@@H](O)[C@H](N)C[C@H](N)[C@H]3O[C@H]3O[C@H](CO)[C@@H](O)[C@H](O)[C@H]3N)O[C@@H]2CO)[C@H](N)[C@@H](O)[C@@H]1O`, the fold change permeability is 1 (inactive). `O=C(O)C1=CCCN(CCON=C(c2ccccc2)c2ccccc2)C1`: the fold change permeability is 1.1 (inactive). Turning to `CN(C)c1nc(N(C)C)nc(N(C)C)n1`, the fold change permeability was 1.1 (inactive). The value for `CC(C)(C)c1ccc(C(O)CCCN2CCC(C(O)(c3ccccc3)c3ccccc3)CC2)cc1` (centres undefined) was 1.4 (active); that for `CN(C)c1ccccc1CN1CCCN(Cc2ccccc2N(C)C)C1c1ccncc1` was 1.1 (inactive); that for `Oc1ccccc1-c1cc(-c2ccccc2F)[nH]n1` was 1 (inactive).

Turning to `CC(C)(C)c1cc(/C=C(\C#N)C(N)=S)cc(C(C)(C)C)c1O`, the fold change permeability was 1.5 (active). For `NS(=O)(=O)C#Cc1ccccc1`, the fold change permeability is 1.8 (active).

In the case of `Cc1cc(NC(=O)Nc2ccc3c(ccn3C)c2)sn1`, the fold change permeability is 1.2 (inactive).

As for `NCCSSCCN`, the fold change permeability is 0.9 (inactive).
